According to PubChem BioAssay (NCATS):
Where “and” joins values, the source holds several entries; their conditions need not be identical. Equal values may be shown once. Inconclusive results are not listed. Calls of active or inactive are those of the source. Unless noted, calls come from the whole dose curve; as a rule, active = well fitted curve in either direction with a large enough effect (not every such curve was filed as active); inconclusive = small, poorly fitted or top-dose-only effect, or another doubt; inactive = flat fitted curve, though single readings scatter.

Experiments:
[1] = Stat Signaling Pathway (AID 446);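 note: ME-180 cervical cancer cells given 40 pM IL-6 alongside compound; SIE-controlled beta-lactamase reporter measured as 460/530 nm FRET emission ratio; % is set by controls: 0 for no effect and ±100 for the full control effect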
How it was run: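 ME-180 cells carrying a SIE-driven beta-lactamase reporter are stimulated with 40 pM IL-6 for 5 h at 37C in the presence of compound. The 460/530 nm FRET substrate ratio is read after 2.5 h at RT. Data are normalised to 300 pM IL-6 and to 125 nM JAK inhibitor controls.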

[2] = target: Glucocorticoid receptor (Homo sapiens) (UniProt P04150); experiment: GR-GFP Redistribution (AID 450;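 active = compounds whose dose series gives a full or clear partial fitted curve of increased nuclear translocation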; note: potency is the fitted concentration of half-maximal effect); settings: U2OS GR-GFP nuclear translocation, laser cytometry, 2 h
[3] = target: Glucocorticoid receptor (Homo sapiens) (UniProt P04150); experiment: GR-EFC Redistribution (AID 451; calls by dose curve; note: potency is the fitted concentration of half-maximal effect); settings: CHO-K1 GR-EFC translocation, beta-gal luminescence, 2 h
How it was run: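 CHO-K1 cells expressing nuclear EA and GR-ED fragments of b-gal; compounds titrated up to 46 uM final, 2 h at 37 C. GR nuclear translocation read as complemented b-gal luminescence after 1 h RT detection.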

[4] = target: Mitogen-activated protein kinase 10 (Mus musculus) (UniProt Q61831); experiment: JNK3 AlphaScreen Assay (AID 530);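 note: kinase came from lysate of stimulated human HepG2 cells; signal reports phosphorylation of biotinylated GST-cJun 1-79 at Ser73 with 10 µM ATP; % is set by controls: 0 for no effect and ±100 for the full control effect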
How it was run: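 Pre-activated (IL-1β/TNFα) JNK3 in HepG2 lysates phosphorylates biotin-GST-cJun(1-79), 10 uM ATP; anti-phospho-cJun(Ser73) AlphaScreen read at room temperature, pH 7.6 Tris buffer. Compounds pre-incubated 15 min as titrations.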

[5] = Cell Viability - NIH 3T3 (AID 541; active = well fitted curve in the direction sought with a large enough effect; an effect the other way counts as inactive or inconclusive;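 note: plate controls were DMSO alone for no effect and tamoxifen positive control for full effect; nearly all actives have a fitted effect of over 25% in size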); settings: NIH 3T3 cell viability, qHTS; activity change, negative = cytotoxicity: at 92.2 µM (top of the series)
How it was run: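 Mouse NIH 3T3 fibroblasts, 1000 cells/well, rested 5 hr at 37 °C, then exposed to compound for 40 hr at 37 °C in complete medium. Viability read as intracellular ATP by CellTiter-Glo luminescence; AC50 from Hill-equation fits of concentration-response data.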

[6] = Cell Viability - H-4-II-E (AID 543; active = well fitted curve in the direction sought with a large enough effect; an effect the other way counts as inactive or inconclusive; note: nearly all actives have a fitted effect of over 35% in size; note: potency is the fitted concentration of half-maximal effect)
How it was run: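 Rat hepatoma H-4-II-E cells, 1500 per well, treated 40 h at 37 °C in complete medium. Cellular ATP read by CellTiter-Glo luminescence; AC50 from Hill fits of concentration-response.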

[7] = Cell Viability - Renal Proximal Tubule (AID 545; active = well fitted curve in the direction sought with a large enough effect; an effect the other way counts as inactive or inconclusive;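 note: 0% = DMSO only and -100% = 100 µM tamoxifen; nearly all actives have a fitted effect of over 40% in size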); settings: renal proximal tubule cells viability, primary cells of rat origin; activity change, negative = cytotoxicity: at 91.7 µM (top of the series)
How it was run: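 Primary rat renal proximal tubule cells (1000/well) were treated with compounds for 40 hr at 37 °C in complete medium. Intracellular ATP was measured by CellTiter-Glo luminescence, and AC50 values came from Hill-equation fits of concentration-response data.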

[8] = Cell Viability - Mesenchymal (AID 546; active = well fitted curve in the direction sought with a large enough effect; an effect the other way counts as inactive or inconclusive;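 note: cells exposed to compound for 40 hours before reading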; note: potency is the fitted concentration of half-maximal effect;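 for activity change, negative = cytotoxicity: 0% = DMSO only and -100% = 100 µM tamoxifen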); settings: mesenchymal cells viability, qHTS; activity change, negative = cytotoxicity: at 91.7 µM (top of the series)
How it was run: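 Human kidney mesenchymal cells from normal renal glomeruli, 1000 cells/well, rested 5 hr at 37 °C, then treated 40 hr at 37 °C in complete medium. Cellular ATP read by CellTiter-Glo luminescence; AC50 from Hill-equation fits.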

[9] = target: 3',5'-cyclic-AMP phosphodiesterase 4B (Homo sapiens) (UniProt Q07343); experiment: qHTS Assay for Inhibitors of PDE-IV (AID 607; active = well fitted activation curve with a large enough effect in the main read-out, with a control signal flat, not every such curve was filed as active; note: % of control where 0% means no effect)
How it was run: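 HEK293 ACTOne cells with CNG channel (1000/well), endogenous PDE4; membrane potential dye, compounds up to 22.9 uM final. Fluorescence Ex 535/Em 590; RO 20-1724 (100 uM final) as reference.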

[10] = Cellular Toxicity (caspase-3) HUV-EC-C (AID 656; active = well fitted curve in the direction sought with a large enough effect; an effect the other way counts as inactive or inconclusive;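 note: 0% = DMSO basal and 100% = 100 µM tamoxifen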)
How it was run: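 HUV-EC-C endothelial cells, 1000/well, were pre-incubated 5 hr at 37°C, then exposed to compounds for 16 hr at 37°C. Caspase-Glo 3/7 luminescence was read after 20 min at room temperature. AC50 came from Hill fits, normalized to DMSO and 100 uM tamoxifen.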

[11] = Cellular Toxicity (caspase-3) SHSY5Y (AID 657; active = well fitted curve in the direction sought with a large enough effect; an effect the other way counts as inactive or inconclusive)
How it was run: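 SH-SY5Y human neuroblastoma cells (1500/well) were treated with compounds for 16 h at 37 °C, then Caspase-Glo 3/7 luminescence was read after 1 h at room temperature. Data normalized to DMSO and 10 uM staurosporine; AC50 from Hill fits.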

[12] = Cellular Toxicity (caspase-3) Mesangial (AID 660; active = well fitted curve in the direction sought with a large enough effect; an effect the other way counts as inactive or inconclusive;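 note: cells exposed to compound for 16 h before the caspase read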)
How it was run: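 Human renal glomerular mesangial cells, 1000/well, 5 h at 37 C before 16 h compound treatment. Caspase-Glo 3/7 luminescence after 20 min; normalized to DMSO and 100 uM tamoxifen, AC50 from Hill fit.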

[13] = Cell Viability - N2a (AID 540; active = well fitted curve in the direction sought with a large enough effect; an effect the other way counts as inactive or inconclusive;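 note: plate controls were DMSO alone for no effect and tamoxifen control for full effect; nearly all actives have a fitted effect of over 45% in size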)
How it was run: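 Mouse neuroblastoma N2a cells, 1500/well, exposed to compounds 40 h at 37 °C in complete medium. Viability measured as cellular ATP by CellTiter-Glo luminescence; AC50 from Hill fits of concentration-response.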

[14] = Cell Viability - HUV-EC-C (AID 542; active = well fitted curve in the direction sought with a large enough effect; an effect the other way counts as inactive or inconclusive; note: % is set by controls: 0 for no effect and ±100 for the full control effect; nearly all actives have a fitted effect of over 35% in size)
How it was run: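 HUV-EC-C human vascular endothelial cells, 1000/well, exposed to compound for 40 hr at 37 °C in complete medium. Intracellular ATP was read by CellTiter-Glo luminescence. AC50 came from Hill-equation fits of concentration-response data.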

[15] = Cell Viability - SH-SY5Y (AID 544; active = well fitted curve in the direction sought with a large enough effect; an effect the other way counts as inactive or inconclusive;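 note: 0% = DMSO alone and -100% = 100 µM tamoxifen; nearly all actives have a fitted effect of over 55% in size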)
How it was run: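 SH-SY5Y human neuroblastoma cells (1500/well) incubated 5 h, then compound-treated 40 h at 37 °C in complete medium. Viability read as intracellular ATP by CellTiter-Glo luminescence after 20 min; AC50 from Hill-equation fits of qHTS concentration-response.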

[16] = Cellular Toxicity (caspase-3) HepG2 (AID 654; active = well fitted curve in the direction sought with a large enough effect; an effect the other way counts as inactive or inconclusive;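 note: cells exposed to compound for 16 hours before reading; 0% = DMSO alone and 100% = caspase signal from 100 µM tamoxifen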)
How it was run: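 HepG2 cells (1500/well) were treated 16 h at 37 °C in complete medium, then caspase 3/7 activity was read by Caspase-Glo luminescence. Data were normalized to DMSO and 100 uM tamoxifen; AC50 came from Hill-equation fits of qHTS concentration-response.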

[17] = Cellular Toxicity (caspase-3) Jurkat (AID 655; active = well fitted curve in the direction sought with a large enough effect; an effect the other way counts as inactive or inconclusive;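 note: cells exposed to compound for 16 h at 37 °C before reading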)
How it was run: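 Jurkat cells (5000/well) in complete medium were treated with compounds for 16 hr at 37 °C, then Caspase-Glo 3/7 luminescence was read after 20 min at room temperature. Data normalized to DMSO (basal) and 100 uM tamoxifen (100%); AC50 from Hill fit.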

[18] = Cellular Toxicity (caspase-3) BJ (AID 658; active = well fitted curve in the direction sought with a large enough effect; an effect the other way counts as inactive or inconclusive;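 note: 0% = DMSO basal and 100% = 10 µM staurosporine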)
How it was run: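 BJ human foreskin fibroblasts, 1000 cells/well, treated 16 hours at 37 °C in complete medium; caspase 3/7 activity by Caspase-Glo luminescence after 1 hr at room temperature. Normalized to DMSO and 10 uM staurosporine; AC50 from Hill fits.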

[19] = Cellular Toxicity (caspase-3) MRC-5 (AID 659; active = well fitted curve in the direction sought with a large enough effect; an effect the other way counts as inactive or inconclusive;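 note: 0% = DMSO basal and 100% = 10 µM staurosporine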); settings: Potency: caspase-3 activation
How it was run: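 MRC-5 human normal lung fibroblasts, 1500 cells/well, treated 16 h at 37 °C in complete medium. Caspase 3/7 measured by Caspase-Glo luminescence after 1 h at room temperature. Normalized to DMSO and 10 uM staurosporine; AC50 from Hill fit.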

[20] = Cellular Toxicity (caspase-3) SK-N-SH (AID 661; active = well fitted curve in the direction sought with a large enough effect; an effect the other way counts as inactive or inconclusive;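 note: 0% = DMSO basal and 100% = 10 µM staurosporine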); settings: SK-N-SH caspase-3 activation, qHTS; caspase-3 activation: at 91.7 µM (top of the series), DMSO as zero, staurosporine as full
How it was run: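 Human SK-N-SH neuroblastoma cells, 1500/well, were exposed to compounds for 16 hours at 37 °C. Caspase-Glo 3/7 luminescence was normalized to DMSO (basal) and 10 uM staurosporine (100%), and AC50 came from a Hill fit.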

Glucocorticoid receptor (Homo sapiens), sequence (P04150 whole entry, looked up, the tested form may be a part): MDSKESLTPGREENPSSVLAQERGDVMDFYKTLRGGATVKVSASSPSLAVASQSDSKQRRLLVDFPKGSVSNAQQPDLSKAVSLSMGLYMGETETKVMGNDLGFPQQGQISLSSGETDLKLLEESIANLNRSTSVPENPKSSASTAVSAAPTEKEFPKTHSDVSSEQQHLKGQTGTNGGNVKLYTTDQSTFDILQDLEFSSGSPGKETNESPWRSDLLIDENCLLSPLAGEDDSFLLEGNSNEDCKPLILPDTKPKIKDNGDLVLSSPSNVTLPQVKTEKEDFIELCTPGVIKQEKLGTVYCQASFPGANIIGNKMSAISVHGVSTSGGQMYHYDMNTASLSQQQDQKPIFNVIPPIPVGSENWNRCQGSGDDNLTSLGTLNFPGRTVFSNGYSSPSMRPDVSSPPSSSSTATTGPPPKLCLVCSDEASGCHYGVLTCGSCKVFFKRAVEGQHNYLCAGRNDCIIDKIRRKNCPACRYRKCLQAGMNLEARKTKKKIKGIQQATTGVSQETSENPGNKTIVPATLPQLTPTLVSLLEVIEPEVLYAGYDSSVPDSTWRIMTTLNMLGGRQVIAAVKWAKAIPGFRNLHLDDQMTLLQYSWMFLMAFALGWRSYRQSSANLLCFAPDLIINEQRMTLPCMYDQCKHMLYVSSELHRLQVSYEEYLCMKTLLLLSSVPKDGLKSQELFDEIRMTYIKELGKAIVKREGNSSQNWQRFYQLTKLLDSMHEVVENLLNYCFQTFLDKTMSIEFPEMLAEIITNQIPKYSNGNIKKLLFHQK
3',5'-cyclic-AMP phosphodiesterase 4B (Homo sapiens), sequence (Q07343 whole entry, looked up): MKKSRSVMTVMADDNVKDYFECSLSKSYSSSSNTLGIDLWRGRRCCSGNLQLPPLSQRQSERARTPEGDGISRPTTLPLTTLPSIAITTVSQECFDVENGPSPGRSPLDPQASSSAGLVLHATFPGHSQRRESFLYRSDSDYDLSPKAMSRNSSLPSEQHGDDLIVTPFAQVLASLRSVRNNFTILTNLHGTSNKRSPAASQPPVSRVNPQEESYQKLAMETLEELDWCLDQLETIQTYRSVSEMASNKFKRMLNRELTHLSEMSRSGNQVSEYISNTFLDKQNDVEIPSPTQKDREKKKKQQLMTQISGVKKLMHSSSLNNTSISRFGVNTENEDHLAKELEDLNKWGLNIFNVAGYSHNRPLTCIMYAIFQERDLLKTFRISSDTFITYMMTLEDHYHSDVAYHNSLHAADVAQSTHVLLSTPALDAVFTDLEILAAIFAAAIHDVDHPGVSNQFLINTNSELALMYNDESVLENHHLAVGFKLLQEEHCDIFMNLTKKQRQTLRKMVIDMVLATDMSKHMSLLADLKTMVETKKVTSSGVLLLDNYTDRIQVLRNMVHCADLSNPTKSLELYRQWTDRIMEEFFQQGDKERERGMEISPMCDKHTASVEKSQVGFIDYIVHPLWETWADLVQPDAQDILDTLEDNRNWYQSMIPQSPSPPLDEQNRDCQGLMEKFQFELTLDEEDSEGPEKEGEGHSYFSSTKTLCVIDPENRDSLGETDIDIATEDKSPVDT

CN(C)[C@@H]1C(=O)C(C(N)=O)=C(O)[C@@]2(O)C(=O)C3=C(O)c4c(O)ccc(Cl)c4[C@@H](O)[C@H]3C[C@@H]12
inactive: outcome [1] | Potency [2] > 20.6 µM

C[C@]12CCC(=O)C=C1CC[C@@H]1[C@@H]2CC[C@@]2(C)[C@H]1CC[C@]2(O)C(=O)CO
active: Potency [2] 0.0458 µM
inactive: outcome [1]

C[C@]12C=CC(=O)C=C1CC[C@H]1[C@@H]3C[C@@H](O)[C@](O)(C(=O)CO)[C@@]3(C)C[C@H](O)[C@@]12F
active: Potency [2] 0.148 µM
inactive: outcome [1]

CO[C@@]1(NC(=O)CSCC#N)C(=O)N2C(C(=O)O)=C(CSc3nnnn3C)CS[C@@H]21
inactive: outcome [1] | Potency [2] > 20.6 µM

Cc1nc2sccn2c(=O)c1CCN1CCC(=C(c2ccc(F)cc2)c2ccc(F)cc2)CC1
inactive: outcome [1] | Potency [2] > 46 µM and > 20.6 µM | Potency [3] > 46 µM | Potency [4]

COc1ccc2c(c1OC)C(=O)O[C@@H]2[C@H]1c2c(cc3c(c2OC)OCO3)CCN1C
inactive: outcome [1] | Potency [2] > 46 µM and > 20.6 µM

C=CCc1ccccc1OCC(O)CNC(C)C (stereo unspecified)
inactive: outcome [1]

Nc1nc(N)c2nc(-c3ccccc3)c(N)nc2n1
inactive: outcome [1] | Potency [2] > 46 µM and > 20.6 µM | Potency [3] > 46 µM and > 20.6 µM | Potency [4] | Potency [9] | outcome [10] | outcome [11] | outcome [12]
active: activity change, negative = cytotoxicity [5] -88.4% | Potency [6] 316 nM | activity change, negative = cytotoxicity [7] -93% | Potency [8] 25.1 µM

CCOC(=O)C1=C(C)NC(C)=C(C(=O)OC)C1c1cccc(Cl)c1Cl (stereo unspecified)
inactive: outcome [1] | Potency [2] > 20.6 µM

Cc1ccc(Cl)c(Nc2ccccc2C(=O)O)c1Cl
inactive: outcome [1] | Potency [2] > 46 µM and > 20.6 µM | Potency [4]

O=C(O)CN(CCOCCOCCN(CC(=O)O)CC(=O)O)CC(=O)O
inactive: outcome [1] | Potency [2] > 46 µM | Potency [4] | Potency [9]

NCCCNCCSP(=O)(O)O
inactive: outcome [1] | Potency [2] > 46 µM | Potency [3] > 46 µM | Potency [4] | Potency [9]

Cc1ccc(S(=O)(=O)NC(=O)NN2CCCCCC2)cc1
inactive: outcome [1] | Potency [2] > 46 µM and > 20.6 µM | Potency [4] | Potency [9]

CC1=NS(=O)(=O)c2cc(Cl)ccc2N1
inactive: outcome [1] | Potency [2] > 46 µM and > 20.6 µM | Potency [3] > 46 µM and > 20.6 µM | Potency [4] | Potency [9]

CN(C(=O)CCCOc1ccc2[nH]c(=O)ccc2c1)C1CCCCC1
inactive: outcome [1] | Potency [2] > 46 µM | Potency [4] | Potency [9]

CC(C)NNC(=O)c1ccncc1
inactive: outcome [1] | Potency [2] > 46 µM and > 20.6 µM | Potency [4] | Potency [9]

CCCCNC(=O)NS(=O)(=O)c1ccc(C)cc1
inactive: outcome [1] | Potency [2] > 46 µM and > 20.6 µM | Potency [4] | outcome [13] | activity change, negative = cytotoxicity [5] -10.4% | Potency [14] | Potency [6] | Potency [15] | activity change, negative = cytotoxicity [7] -6.67% | Potency [8] | Potency [9] | outcome [16] | Potency [17] | outcome [10] | outcome [11] | outcome [18] | Potency [19] | outcome [12] | caspase-3 activation [20] -0.361%

CC(=O)Nc1nnc(S(N)(=O)=O)s1
inactive: outcome [1] | Potency [2] > 46 µM and > 20.6 µM | Potency [4] | Potency [9]

c1cnc(N2CCN(Cc3ccc4c(c3)OCO4)CC2)nc1
inactive: outcome [1] | Potency [2] > 46 µM and > 20.6 µM | Potency [3] > 46 µM and > 20.6 µM | Potency [4] | Potency [9]

O=C1NCN(c2ccccc2)C12CCN(CCCC(c1ccc(F)cc1)c1ccc(F)cc1)CC2
inactive: outcome [1] | Potency [2] > 46 µM and > 20.6 µM | Potency [3] > 46 µM and > 20.6 µM | Potency [4] | Potency [9]

CCO/C([O-])=N/c1c[n+](N2CCOCC2)no1
inactive: outcome [1] | Potency [2] > 46 µM and > 20.6 µM | Potency [3] > 46 µM and > 20.6 µM | Potency [4] | Potency [9]

CN1CCN(CC(=O)N2c3ccccc3C(=O)Nc3cccnc32)CC1
inactive: outcome [1] | Potency [2] > 46 µM and > 20.6 µM | Potency [4] | Potency [9]

CCCC(C(=O)OCCN(CC)CC)(c1ccccc1)c1ccccc1
inactive: outcome [1] | Potency [2] > 46 µM and > 20.6 µM | Potency [4] | Potency [9]

CC(C)[N+](C)(CCOC(=O)C1c2ccccc2Oc2ccccc21)C(C)C
inactive: outcome [1] | Potency [2] > 46 µM and > 20.6 µM | Potency [4] | Potency [9]

CN/C(=C\[N+](=O)[O-])NCCSCc1ccc(CN(C)C)o1
inactive: outcome [1] | Potency [2] > 46 µM and > 20.6 µM | Potency [3] > 46 µM and > 20.6 µM | Potency [4] | Potency [9]

C#CCN(C)CCCOc1ccc(Cl)cc1Cl
inactive: outcome [1] | Potency [2] > 46 µM and > 20.6 µM | Potency [4] | Potency [9]

C[N+](C)(C)CCCCCCCCCC[N+](C)(C)C
inactive: outcome [1] | Potency [2] > 46 µM and > 20.6 µM | Potency [4] | Potency [9]
